Each structure is given as a SMILES string. Inconclusive results are not listed. The source made the active and inactive calls. Calls come from the whole dose curve; as a rule, active = well fitted inhibition curve with a large enough effect in the signal ratio in the repeat runs (not every such curve was filed as active); inconclusive = weak or mixed curves, or effect the other way; inactive = flat fitted curve, though single readings scatter; the % refers to the signal ratio.
% is set by controls: 0 for no effect and ±100 for the full control effect; potency is the fitted concentration of half-maximal effect.

This experiment in a line: cAMP Responsive Elements (CRE) small molecule antagonists, cell-based qHTS assay (AID 1963591). The conditions noted are these: CRE-bla HEK293T, beta-lactamase FRET ratio; series mostly up to 92.4 µM; activity change, negative = inhibition: at the top concentration. An excerpt:
U.S. Tox21 Program National Center for Advancing Translational Sciences [NCATS] Division of Preclinical Innovation [DPI] U.S. Environmental Protection Agency [EPA] National Institutes of Environmental Health Sciences [NIEHS] National Toxicology Program [NTP] U.S. Food and Drug Administration [FDA] Tox21 Assay Overview: CREB (cyclic-AMP Responsive Element Binding Protein) is a cellular transcription factor. It binds to certain DNA sequences called cAMP Responsive Elements (CRE) and regulates the transcription of the genes. […] This cell line can be used to find agonists/antagonists of the cyclic AMP signaling pathway. The activation of the report gene under culture conditions can be detected by fluorescence intensity. This cell line has been used to screen the Tox21 10K compound library to […].
Tox21 Assay Protocol Summary: CRE-bla Hek 293T cells were suspended in assay medium (DMEM containing 10% dialyzed FBS, 0.1 mM NEAA, 1 mM sodium pyruvate and 25 mM HEPES) and dispensed at 2,000 cells/4 uL /well into 1536-well black wall/clear bottom plates using a Multidrop Combi (ThermoFisher Scientific, Waltham, MA) dispenser. After the assay plates were incubated at 37 C/5% CO2 for 18 hrs, 23 nL of compounds dissolved in DMSO, positive controls or DMSO only was transferred to the assay plate by a pintool workstation (Kalypsys, San Diego, CA), followed by addition of 1 […] uL of 1.25uM NKH477 (0.25 uM as final concentration) in assay medium using a Flying Reagent Dispenser (Aurora Discovery, San Diego, CA). The plates were incubated at 37 C and 5% CO2 for 3 hrs. Then 1 uL of LiveBLAzer B/G FRET substrate (Invitrogen, Carlsbad, CA) was added to each well using Bioraptr Flying Reagent Dispenser (FRD, Aurora Discovery, San Diego, CA). The plates were incubated at room temperature for 2 h.
For orientation: In qHTS, concentration-response curves come from the screen itself.
For the compound `CC1=C(C(=O)O)N2C(=O)[C@@H](NC(=O)[C@H](N)c3ccccc3)[C@H]2SC1`, the “activity change, negative = inhibition” value was 0.514% [at 42.4 µM] (inactive). Regarding `CCCCc1ccc2nc(NC(=O)OC)[nH]c2c1`, the “activity change, negative = inhibition” value was -12.4% [at 42.4 µM] (inactive). As to `c1ccc2c(c1)ccc1c3ccccc3ccc21`, the “activity change, negative = inhibition” value is 0.647% [at 42.4 µM] (inactive). Turning to `CCCCC[Si](OCC)(OCC)OCC`, the “activity change, negative = inhibition” value is 0.326% (inactive). Turning to `Cc1cc2nc3ccc(=[N+](C)C)cc-3sc2cc1N`, the “activity change, negative = inhibition” value is -14.8% [at 42.4 µM] (inactive). Consider `C=CCCCCCCCCCCCCCC`, for which the activity change, negative = inhibition was -3.11% [at 18.9 µM] (inactive). Consider `Fc1ccccc1`, for which the “activity change, negative = inhibition” value is 0.217% (inactive).

Turning to `Cc1c(NC(=O)c2cccnc2)c(=O)n(-c2ccccc2)n1C`, the “activity change, negative = inhibition” value is -9.56% [at 42.4 µM] (inactive). On the same count and under the same terms, for `CC(C)C(=O)OCCc1ccccc1` the value was -8.4% (inactive).

With `CC(=O)[O][Al]`, the “activity change, negative = inhibition” value is 6.99% (inactive). `N=C(N)N1CCc2ccccc2C1`: the activity change, negative = inhibition is -2.28% [at 8.39 µM] (inactive). As to `Nc1ccc([N+](=O)[O-])cc1O`, the “activity change, negative = inhibition” value is -1.36% (inactive). Consider `O=C(O)c1ccc2cc(C(=O)O)ccc2c1`, for which the “activity change, negative = inhibition” value is 1.49% (inactive). As for `CCCNCCC`, the “activity change, negative = inhibition” value is 3.05% (inactive). With `c1ccc(B(c2ccccc2)c2ccccc2)cc1`, the Potency is 28.5 µM (active). Regarding `CCCCC/C(=C\c1ccccc1)CO`, the “activity change, negative = inhibition” value is -78.6% (inactive). Turning to `CC(=O)N[C@@H](CCC(=O)O)C(=O)O`, the “activity change, negative = inhibition” value was 1.23% [at 42.4 µM] (inactive).

For the compound `C=CCOC(=O)c1ccc(C(=O)OCC=C)c(C(=O)OCC=C)c1`, the “activity change, negative = inhibition” value was 18.2% (inactive). Regarding `CC(C)O`, the “activity change, negative = inhibition” value was -9.24% (inactive). For `CC(=O)c1ccc[nH]1`, the “activity change, negative = inhibition” value was -7.93% (inactive). On the same count and under the same terms, for `CC(=O)c1ccc2c(c1)N(CCCN1CCC(CCO)CC1)c1ccccc1S2` the value was 0.23% [at 42.4 µM] (inactive); for `C[C@@H](c1ncncc1F)C(O)(Cn1cncn1)c1ccc(F)cc1F` (stereo not given in full), -0.671% [at 42.4 µM] (inactive). For the compound `C=CC(C)(CCC=C(C)C)OC(=O)CC(C)C` (stereo not given), the “activity change, negative = inhibition” value is 0.701% (inactive). `NC(CCC(=O)O)C(=O)O` (stereo not given): the “activity change, negative = inhibition” value is 1.2% (inactive).

Regarding `CC1(C)CC(=O)CC(C)(C)N1`, the “activity change, negative = inhibition” value is 3.47% (inactive). Regarding `CC(O)C#CC(C)O` (stereo not given), the “activity change, negative = inhibition” value is -1.94% (inactive). For `CC1CCN(CCCC(=O)c2ccc(F)cc2)CC1`, the “activity change, negative = inhibition” value is -0.593% [at 42.4 µM] (inactive).

As for `O=S(=O)(O)c1cc(Cl)c(Cl)cc1Cl`, the “activity change, negative = inhibition” value is 13.3% (inactive).

Consider `COC(=O)CC(C)CCC=C(C)C` (stereo not given), for which the “activity change, negative = inhibition” value is -15.8% (inactive). With `CC(C)N(c1ccccc1)C(C)C`, the “activity change, negative = inhibition” value was 9.09% (inactive). For the compound `CC(C)(Cc1c[nH]c2ccccc12)NCC(O)COc1ccccc1C#N` (stereo not given), the “activity change, negative = inhibition” value is 5.76% [at 42.4 µM] (inactive). Take `CC(C)(C)C(=O)CCc1ccc(Cl)cc1`: the “activity change, negative = inhibition” value is -11.5% (inactive). Same read-out and setting: for `CC(C)(C(=O)O)c1ccc(C(O)CCCN2CCC(C(O)(c3ccccc3)c3ccccc3)CC2)cc1` (stereo not given) the value was 0.252% [at 42.4 µM] (inactive); for `CC(=O)CCc1ccc(OC(C)=O)cc1`, -1.22% (inactive). Take `CCCNC(C)C(=O)Nc1c(C)csc1C(=O)OC` (stereo not given): the “activity change, negative = inhibition” value was 0.861% [at 42.4 µM] (inactive). With `COc1ccc2nc(S(=O)Cc3ncc(C)c(OC)c3C)[nH]c2c1` (stereo not given), the Potency result is “inactive”. With `CN(C)C(=O)Oc1cccc([N+](C)(C)C)c1`, the “activity change, negative = inhibition” value is 1.09% [at 42.4 µM] (inactive). `CCCCCCC(O)CCCCCCCCCCC(=O)O` (stereo not given): the “activity change, negative = inhibition” value was -7.88% (inactive).

`CNCCC(Oc1ccc(C(F)(F)F)cc1)c1ccccc1` (stereo not given): the “activity change, negative = inhibition” value is -18.2% [at 42.4 µM] (inactive). Same read-out and setting: for `COC(=O)C1=C(C)NC(C)=C(C(=O)O[C@@H]2CCCN(Cc3ccccc3)C2)[C@@H]1c1cccc([N+](=O)[O-])c1` the value was 8.21% [at 42.4 µM] (inactive).

The record behind these values is PubChem BioAssay (Tox21).
